Test results from PubChem BioAssay AID1628 (Sanford-Burnham Center for Chemical Genomics, 2009).
Hit rate of the full screen: of about 190,000 compounds, about 930 (0.49%) were called active. This is one part of the list. Results with a measured potency or affinity are listed apart. Values without a mark were called inactive.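 How the source made its calls: active means z-score of insulin promoter reporter brightness in nuclei below -3 at 5 µM, with at least 500 cells counted; inconclusive means wells with under 500 cells, flagged as toxic or sparse; inactive means the rest.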

Experiment: insulin promoter down-regulators in MIN6 cells, imaging, high-content screening, mouse beta cells (AID 1628)
Conditions: MIN6 insulin promoter GFP reporter, at 5 µM, active compounds read low

Row | Structure (SMILES) | z-score
1 | O=C(CSc1ncn[nH]1)NCc1ccccc1 | 5.42
2 | CN(C)c1ccc(/C=C2\SC(=O)N(CC(O)Cn3c4ccccc4c4ccccc43)C2=O)cc1 (stereo not drawn) | 3.6
3 | CCOC(=O)c1c(NC(=O)CSc2nnnn2C)sc(C)c1-c1ccc(C)cc1 | -3.09 (active)
4 | CCN(CC)S(=O)(=O)c1ccc2oc(C(=O)NCc3ccc(F)cc3)c(C)c2c1 | -4.31 (active)
5 | COc1cccc(-c2cc(C(=O)Nc3ccc4c(c3)OCCO4)c3ccccc3n2)c1 | -4.93 (active)
6 | Cc1cccc(OCC(=O)NNC(=O)Nc2cccc(Cl)c2)c1C | -5.42 (active)
7 | CCN1CC=C2C(C1)C(c1ccc(Cl)s1)C(C#N)=C(N)C2(C#N)C#N (stereo not drawn) | 15.5
8 | CC(C)(C)S(=O)(=O)c1ccccc1C(=O)O | -1.55
9 | COC(=O)c1sc2ccccc2c1-n1cccc1C(=O)C(=O)Nc1ccc(F)cc1 | 5.4
10 | Cc1cccc(-c2nnc3sc(-c4ccccc4C)nn23)c1 | -3.32 (active)
11 | CC(C)SC1=NC(C)(C)C=C(/C=C/c2ccc(Cl)cc2Cl)N1 | 3.58
12 | Cc1ccnc(N2C(=O)c3cccc4c([N+](=O)[O-])ccc(c34)C2=O)c1 | 3.14
13 | CC(C)(CNS(=O)(=O)c1ccc(Cl)cc1)N1CCCCC1 | 3.62
14 | O=C(C1=NN(c2ccccc2)C2C(=O)N(c3cccc(Cl)c3)C(=O)C12)c1ccccc1 (stereo not drawn) | 3.17
15 | COc1ccc(OC)c(C2=NOC(C(=O)NCC3CCCO3)C2)c1 (stereo not drawn) | 3.67
16 | CN(C)Cc1nc2ccccc2c(=O)n1Cc1nc(C(C)(C)C)cs1 | -4 (active)
17 | N#Cc1cccc(NC(=O)COC(=O)CCc2nc3ccccc3c(=O)[nH]2)c1 | 1.59
18 | O=C(Nc1ccc(Cl)cc1)/C(=C/c1ccc([N+](=O)[O-])cc1)c1nc2ccccc2s1 | -4.86 (active)
19 | Cc1cc(C(=O)COc2ccc(-c3nnco3)cc2)c(C)n1Cc1ccccc1 | -4.66 (active)
20 | CC1=NNC(=O)C1CCC(=O)N/N=C/c1ccc(C)cc1 (stereo not drawn) | 3.3
21 | O=[N+]([O-])c1cc(S(=O)(=O)/N=C(/c2ccccc2)N2CCOCC2)ccc1Cl | 1.77

Row | Structure (SMILES) | z-score
22 | O=C(CC(=O)Nc1ccccn1)Nc1ccccn1 | -0.03
23 | C/C(N)=C(/C#N)C(=O)CSc1nnnn1-c1ccc(C)cc1C | -3.38 (active)
24 | COc1cc(C2C(C#N)=C(C)NC3=C2C(=O)CC(C)(C)C3)ccc1O (stereo not drawn) | -4.47 (active)
25 | CCOC(=O)C1C(=O)C=C(/C=C/c2ccc(N(C)C)cc2)CC1c1ccccc1 (stereo not drawn) | 9.81
26 | CN1CCN(c2ccccc2NC(=O)c2ccc(N3CCCC3)c([N+](=O)[O-])c2)CC1 | -3.01 (active)
27 | CC(C)=CCc1c2c(c3occ(-c4ccc(O)cc4)c(=O)c3c1O)C=CC(C)(C)O2 | -0.49
28 | CC1CCc2c(sc3nn[nH]c(=O)c23)C1 (stereo not drawn) | 4.24
29 | Cc1noc(C)c1COC(=O)c1ccc(S(=O)(=O)NCc2ccco2)cc1 | -4.22 (active)
30 | Cc1noc(C)c1CS(=O)(=O)c1ccc(Br)cc1 | 3.18
31 | Oc1ccc(Cl)cc1C1=Nc2ccccc2N=C(c2ccco2)C1 | 4.34
32 | CCCCN(CC)S(=O)(=O)c1ccc(C(=O)N(CCCN(C)C)c2nc3cc(C)cc(C)c3s2)cc1 | -3.82 (active)
33 | c1cncc(-c2nn[nH]n2)c1 | -1.32
34 | COC(=O)c1ccc(COc2ccc3c(C)c(C)c(=O)oc3c2)o1 | 3.49
35 | O=c1oc2ccccc2c(NCc2cccc(F)c2)c1[N+](=O)[O-] | 1.25
36 | O=c1oc2cc(O)ccc2cc1-c1nc2c(s1)CCc1ccccc1-2 | 13.6
37 | CCN(CC)c1ccc2cc(/C(N)=N/NC(=O)c3cccs3)c(=O)oc2c1 | 7.11
38 | CCN(CC)c1ccc(/C=C/C(=O)c2ccc(Br)cc2)cc1 | 8.04
39 | O=c1[nH]c(CN2CCN(Cc3ccc4c(c3)OCO4)CC2)nc2sc3c(c12)CCC3 | 3.55
40 | S=C(Nc1ccc(Nc2ccccc2)cc1)Nc1ccccn1 | -3.32 (active)
41 | CCOc1ccc(N2CC(C(=O)NCc3ccc(F)cc3)CC2=O)cc1 (stereo not drawn) | -5.37 (active)
42 | CC1(C)CC(N2CCCC2)=CC(=[N+]2CCCCCC2)C1 | -4.54 (active)

Row | Structure (SMILES) | z-score
43 | COc1ccc(-c2nnn(CC(=O)N(CCO)C(C(=O)NC3CCCC3)c3ccc(F)cc3)n2)cc1 (stereo not drawn) | 3.28
44 | COc1ccccc1NC(=O)C1=C(C)NC(SCC(=O)c2ccc(C)cc2)=C(C#N)C1c1ccco1 (stereo not drawn) | 3.29
45 | c1ccc(N2CCN(c3nc(NCc4ccco4)c4ccccc4n3)CC2)cc1 | -3.05 (active)
46 | Cc1ccc(-n2c(C)nc3oc4ccccc4c(=O)c3c2=O)cc1 | 3.88
47 | N#C/C(=C/c1ccc(-c2ccccc2)o1)c1nc(-c2cccs2)cs1 | 14.7
48 | COC(=O)c1ccc(N2CCN(S(=O)(=O)c3ccc4ccccc4c3)CC2)c([N+](=O)[O-])c1 | -4.04 (active)
49 | C=CCNC(=O)/C(=C\c1ccc(Br)cc1)NC(=O)c1ccccc1OC | 3.42
50 | O=C1c2cccc3c(O)ccc(c23)C(=O)N1Cc1ccco1 | 12.8
51 | CCCCn1nc(-c2ccccc2)c2nc3ccccc3nc21 | 3.11
52 | CCCN(CCC)c1ccc(/C=C/c2ccc3cc(OCC)ccc3n2)cc1 | 5.3
53 | O=C1c2cccc3c(N4CCCCC4)ccc(c23)C(=O)N1c1ccccc1O | 4.51
54 | O=C(Nc1ccc(-c2csc(Nc3cccc(C(F)(F)F)c3)n2)cc1)c1cccc(C(F)(F)F)c1 | -4.02 (active)
55 | COC1=CCC2([N+](=O)[O-])CN(CCO)CC1([N+](=O)[O-])C2 (stereo not drawn) | 3.03
56 | Cc1csc(NC(=O)c2sc3nc(-c4cccs4)ccc3c2N)n1 | 4.58
57 | CCCCn1c(CCC(=O)O)nc2cc(S(=O)(=O)N(C)C)ccc21 | -3.06 (active)
58 | Cc1cc(C)cc(N=Cc2[nH]c3ccc(Br)c(Cl)c3c2O)c1 | 13.9
59 | O=[N+]([O-])c1ccc(-c2ccc(/C=N/Nc3nc(NCc4ccccc4)nc(N4CCOCC4)n3)o2)cc1 | 9.01
60 | O=C1C=C(Nc2ccc(O)cc2)CC(c2ccco2)C1 (stereo not drawn) | 6.78
61 | Cc1cccc(-c2ncc(CN3CCCC(CO)(Cc4ccccc4C)C3)cn2)c1 (stereo not drawn) | 3.13
62 | Cc1cc(=O)oc2cc(OC(=O)c3ccccc3)ccc12 | -0.09
63 | O=C(CSc1oc(-c2ccco2)nc1S(=O)(=O)c1ccc(F)cc1)NCC1CCCO1 (stereo not drawn) | 0.69
